Data from the supplement of paper PMC3334620.
Over roughly 33,000 sequences, “E-score (-0.5 to 0.5)” has its median near -0.01; the highest 2% begin near 0.26. This excerpt belongs to a sample that is enriched for the highest values.

What follows are sequences tested against Ste12 (UniProt P13574) (assay: PBM E-score (8-mer binding enrichment) (E-score (-0.5 to 0.5)); higher = stronger / more preferred TF binding). Conditions: protein concentration: 200 nM; construct: GST-DNA-binding domain.
Protocol: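 Universal 'all 10-mer' protein binding microarrays (Agilent AMADID 015681) probed with GST-tagged S. cerevisiae TFs (full-length or DBD) made by in vitro transcription/translation (PURExpress), about 100-200 nM. Bound TF was detected with fluorescent anti-GST. Each ungapped 8-mer (which stands for itself and its reverse complement) is scored by the PBM enrichment score (E-score), a modified Wilcoxon-Mann-Whitney statistic from -0.5 to +0.5, computed with the Universal PBM Analysis Suite. Scale: above 0.35 generally sequence-specific binding.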

Sequence of UniProt P13574 (P13574 whole entry, the tested form may be a part): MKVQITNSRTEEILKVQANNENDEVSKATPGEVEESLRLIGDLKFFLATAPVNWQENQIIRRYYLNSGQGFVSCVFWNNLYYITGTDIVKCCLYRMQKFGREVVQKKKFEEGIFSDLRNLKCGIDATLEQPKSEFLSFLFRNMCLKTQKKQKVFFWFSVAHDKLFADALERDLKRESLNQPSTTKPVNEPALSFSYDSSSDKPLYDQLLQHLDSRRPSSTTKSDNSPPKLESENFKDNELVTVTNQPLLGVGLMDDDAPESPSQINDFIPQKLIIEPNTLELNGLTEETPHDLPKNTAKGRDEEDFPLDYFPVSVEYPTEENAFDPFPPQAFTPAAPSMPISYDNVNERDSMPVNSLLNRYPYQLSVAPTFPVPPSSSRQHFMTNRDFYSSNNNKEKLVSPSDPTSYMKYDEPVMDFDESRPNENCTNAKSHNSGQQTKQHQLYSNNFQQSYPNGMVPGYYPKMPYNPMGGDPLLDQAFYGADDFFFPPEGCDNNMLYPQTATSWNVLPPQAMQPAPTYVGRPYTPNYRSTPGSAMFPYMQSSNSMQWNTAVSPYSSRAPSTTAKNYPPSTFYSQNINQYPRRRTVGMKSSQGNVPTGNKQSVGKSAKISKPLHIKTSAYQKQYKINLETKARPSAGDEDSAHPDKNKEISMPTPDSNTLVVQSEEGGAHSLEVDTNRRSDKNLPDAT

Row | Sequence | PBM E-score
1 | CTGGCATC | -0.283
2 | CTTTTATA | 0.0308
3 | ACCATAAA | 0.278
4 | GCGTTTCA | 0.476
5 | GGGTTCAC | -0.0147
6 | GATCTGCC | 0.0158
7 | ACGGAGTG | -0.043
8 | AAAAAGAC | 0.153
9 | ATTTTCCG | 0.318
10 | CAACGAAA | 0.13
11 | AAAACGCT | 0.0239
12 | AGAAACGA | 0.207
13 | AGATTATC | -0.0475
14 | GGTGAACC | -0.00551
15 | TTAGGAAA | 0.292
16 | ACCATACG | -0.0611
17 | CCAAACGA | 0.0156
18 | CATTCATC | 0.125
19 | GTTTGTTA | 0.169
20 | CGTATAAC | -0.0972
21 | ACCGGTGC | -0.0741
22 | ATTTAATC | 0.209

Row | Sequence | PBM E-score
23 | ACAACCAA | 0.0252
24 | ATGGAAAT | 0.0797
25 | AGAGACAA | -0.154
26 | CCCGCCCA | 0.332
27 | TAAACACA | 0.175
28 | TCATGAAA | 0.27
29 | CAACGATA | 0.0594
30 | AAAACAGA | 0.295
31 | GCTGCGCA | -0.229
32 | GAATTTAA | 0.0395
33 | AAATCTAC | 0.151
34 | ATTTGCTA | 0.0107
35 | CCAAAAAA | 0.251
36 | ATACGTTG | -0.0291
37 | CGCCCCAC | 0.272
38 | CCCCGTTA | -0.00038
39 | ATGTAAAT | 0.113
40 | TGTTTAAA | 0.26
41 | GTATATAC | -0.207
42 | CGATTTAA | 0.1
43 | AGCGACAC | 0.0304
44 | TATTCAGA | 0.029

Row | Sequence | PBM E-score
45 | CATTTTAG | 0.267
46 | AGCGTTTC | 0.294
47 | GGCCCGAC | 0.15
48 | ACTGAAAA | 0.101
49 | CCTTGTGC | -0.0236
50 | AACTCAAG | -0.00801
51 | CAGTTTCA | 0.374
52 | AAAGTCCC | -0.0967
53 | AGAACTCA | 0.117
54 | ATCATAAG | 0.0492
55 | AACCCAGA | -0.108
56 | CCAATATA | -0.103
57 | GGCTTTAA | 0.0191
58 | ATCATAAA | 0.0612
59 | ATTTCGGA | 0.181
60 | GTAAAACA | 0.323
61 | AACACATG | 0.128
62 | GCCCGCCC | 0.257
63 | ATCACTAC | -0.117
64 | CCGCAGCG | -0.033
65 | CTTCACCC | 0.0896
66 | CGTATAAA | 0.263

Row | Sequence | PBM E-score
67 | CTGGTCGA | -0.196
68 | GATATTGC | 0.0418
69 | AAAAATTT | 0.138
70 | AGTTTTAA | 0.212
71 | GCGGAAAA | 0.253
72 | AGAACAAT | 0.247
73 | CACCAAAA | 0.216
74 | GACTAGGA | -0.047
75 | AACCAATC | 0.259
76 | CTGACTAC | -0.129
77 | ATGTTTGA | 0.337
78 | CCATCAAC | -0.144
79 | CTTTCAGA | 0.211
80 | AATCCAGC | -0.221
81 | ACCTAACG | -0.137
82 | ACCAGTCT | -0.25
83 | TATAATAA | 0.141
84 | GTTTTACA | 0.296
85 | ACTAAAAG | 0.1
86 | CGCAGAAC | -0.122
